HIV RNase H inh: blocks HIV-1 RNase H cleavage of RNA/DNA duplex. RT-RNase H RNA/DNA duplex cleavage, fluorescence. P04585. 65,000 tested, 1.9% active. AID 565. inhibition, % at 10 µM; in the data active means inhibition above about 50%
* hit, by the source's call; ! = repeats disagree. This excerpt belongs to a sample that is enriched for hits.

What do the screens show for `COc1ccccc1CNC(=O)CN(C)CC(=O)Nc1cccc(F)c1`?
HIV RNase H inh: -14

How did Cc1ccccc1-n1c(Cn2c(=O)sc3ccccc32)nnc1SCC(=O)NCC1CCCO1 (stereo not given) do in these assays?
HIV RNase H inh: -2

Results for CCOC(=O)c1ccc(N2CSC3=C(C#N)C(c4cccs4)CC(=O)N3C2)cc1 (stereo not given) ?
HIV RNase H inh: 35

What do the screens show for `COc1ccc(-n2c(Cc3cccn3C)nnc2SCC(=O)N2CCCc3ccccc32)cc1`?
HIV RNase H inh: 1

What do the screens show for `Cc1ccc(C(C)NC(=O)c2ccco2)cc1C` (stereo not given)?
HIV RNase H inh: -9

What do the screens show for `O=C(c1ccc2c(=O)n(Cc3ccc4c(c3)OCO4)c(=S)[nH]c2c1)N1CCCCC1`?
HIV RNase H inh: 61*

What do the screens show for `CCOc1ccc2nc(NS(C)(=O)=O)sc2c1`?
HIV RNase H inh: 55*

Results for N#CC1=C2SCN(c3ccc(F)cc3)CN2C(=O)CC1c1cccc(F)c1 (stereo not given) ?
HIV RNase H inh: 51*

How did O=C(CCCn1c(=S)[nH]c2cc3c(cc2c1=O)OCO3)N1CCN(c2ccccn2)CC1 do in these assays?
HIV RNase H inh: -7

What do the screens show for `Cc1nn(C(=O)CCCC(=O)n2nc(C)c(Cl)c2C)c(C)c1Cl`?
HIV RNase H inh: 7

How did O=C(Nc1ccccc1F)N(CCCN1CCOCC1)Cc1cc2cc3c(cc2[nH]c1=O)OCCO3 do in these assays?
HIV RNase H inh: -12

What do the screens show for `Cc1cccc(-c2nnc3n2N=C(c2ccc(Br)cc2)CS3)c1`?
HIV RNase H inh: 40

How did O=C(CCCCCn1c(=S)[nH]c2cc3c(cc2c1=O)OCO3)N1CCN(Cc2ccccc2)CC1 do in these assays?
HIV RNase H inh: 68*

Results for CCCCOC(=O)C(C)Nc1n[nH]c(=O)[nH]c1=O (stereo not given) ?
HIV RNase H inh: -9

What do the screens show for `O=C(CN(Cc1ccc2c(c1)OCO2)C(=O)CNS(=O)(=O)c1ccccc1)NCc1ccco1`?
HIV RNase H inh: -3

What do the screens show for `Clc1cccc(-c2nnc3sc(-c4ccc5c(c4)OCO5)nn23)c1`?
HIV RNase H inh: 75*

What do the screens show for `CN1CCN(S(=O)(=O)c2ccc(Sc3nnc(-c4cccs4)n3-c3ccccc3)nc2)CC1`?
HIV RNase H inh: -1

What do the screens show for `Cc1nc(N2CCN(C(=O)c3ccc(Cl)cc3)CC2)c(C#N)c2c1COC(C)(C)C2`?
HIV RNase H inh: 5

Results for O=C(NCc1cccs1)c1csc2ccccc12 ?
HIV RNase H inh: 8

How did O=C(CN1CCC(n2nnc3cc(F)ccc32)CC1)NCCc1nc2ccccc2[nH]1 do in these assays?
HIV RNase H inh: -7

How did CC(C)(C)n1nnnc1C(c1cccnc1)N1CCN(C2CCCCC2)CC1 (stereo not given) do in these assays?
HIV RNase H inh: -7

What do the screens show for `CS(=O)(=O)N1CCC(C(=O)c2cccc(Cl)c2)CC1`?
HIV RNase H inh: 2

Results for COc1ccc(C2C(C(C)=O)=C(C)N=c3s/c(=C\c4ccco4)c(=O)n32)c(OC)c1 (stereo not given) ?
HIV RNase H inh: -1

How did CCOC(=O)N1CCC(N2Cc3cccc(C(=O)NCc4ccccc4OC)c3C2=O)CC1 do in these assays?
HIV RNase H inh: -32

Results for CCOC(=O)c1c(N)sc(C(=O)N2CCCC2)c1C ?
HIV RNase H inh: -13

How did O=C1C2ON(c3ccccc3)C(c3cccnc3)C2C(=O)N1c1ccc(Cl)c(Cl)c1 (stereo not given) do in these assays?
HIV RNase H inh: 0

What do the screens show for `O=C(c1ccc(CNS(=O)(=O)c2ccccc2)cc1)N1CCN(c2ccccn2)CC1`?
HIV RNase H inh: 63*

How did CCC1SC2=NC(C)=C(C(=O)OC)C(c3cccs3)N2C1=O (stereo not given) do in these assays?
HIV RNase H inh: -8

What do the screens show for `COc1ccc(S(=O)(=O)NCCSCc2cccs2)cc1`?
HIV RNase H inh: -51

Results for Cc1ccc(NC(=O)CSc2n[nH]c(-c3ccncc3)n2)cc1C ?
HIV RNase H inh: -64

How did Cc1ccc(OCC(=O)Nc2cccc(-c3nnc(-c4ccccc4)o3)c2)cc1 do in these assays?
HIV RNase H inh: 0

Results for Cn1c2c(c(=O)n(C)c1=O)C(c1ccccc1OC(F)F)C1=C(CCCC1=O)N2 (stereo not given) ?
HIV RNase H inh: -2

How did COc1ccc2nc(SCC(N)=O)[nH]c2c1 do in these assays?
HIV RNase H inh: -4

How did CCc1ccc2[nH]c(=O)c(C(c3nnnn3CC3CCCO3)N3CCCc4ccccc43)cc2c1 (stereo not given) do in these assays?
HIV RNase H inh: 8

How did COC(=O)Nc1sccc1C(=O)Nc1sccc1C(=O)OC do in these assays?
HIV RNase H inh: 54*

What do the screens show for `CCOC(=O)c1ccc(CNC(=O)c2n[nH]c(=O)c3ccccc23)o1`?
HIV RNase H inh: -17

How did Cc1cc(C(=O)NCCCN2CCCC2=O)no1 do in these assays?
HIV RNase H inh: -5

How did Cn1c(-c2ccc3c(c2)OCO3)cnc1NCc1ccccc1 do in these assays?
HIV RNase H inh: -5

Results for CN(C)CCNC(=O)c1ccc(CS(=O)(=O)c2ccc(Br)cc2)o1 ?
HIV RNase H inh: -6

What do the screens show for `CCCOC(=O)c1c(N)sc2c1CCC2`?
HIV RNase H inh: -22

How did Cc1cc(C)c(Cn2c(=O)n(CCCC(=O)NCc3ccco3)c(=O)c3ccccc32)c(C)c1 do in these assays?
HIV RNase H inh: 80*

How did COC(=O)c1ccccc1NC(=O)NCc1ccco1 do in these assays?
HIV RNase H inh: -22

How did Cc1cc(C)n(C2=NS(=O)(=O)c3ccccc32)n1 do in these assays?
HIV RNase H inh: 3

Results for CCCc1nnc2n1N=C(c1ccc(OC)c(OC)c1)CS2 ?
HIV RNase H inh: -17

How did O=C(CN1CCN(S(=O)(=O)c2cc(Cl)ccc2Cl)CC1)Nc1ccc2c(c1)OCCO2 do in these assays?
HIV RNase H inh: -11

How did COc1ccc(Cc2nnc(NC(=O)Cc3cccs3)s2)cc1OC do in these assays?
HIV RNase H inh: 80*

Results for CC(=O)Nc1nc(C)c(S(N)(=O)=O)s1 ?
HIV RNase H inh: -19

How did CCOC(=O)c1sc(=S)n(-c2cc(F)ccc2F)c1N do in these assays?
HIV RNase H inh: 72*

What do the screens show for `COc1ccc(NC(=O)Cn2nnc(C(N)=O)c2N)c(OC)c1`?
HIV RNase H inh: -12

Results for O=C(Nc1cccc2ccccc12)c1ccc(Br)o1 ?
HIV RNase H inh: -6

How did COc1ccc(NS(=O)(=O)c2cc(-c3nnnn3C)ccc2OC)cc1 do in these assays?
HIV RNase H inh: 1

Results for O=C(c1cc(-c2cccs2)on1)N1CCN(c2ccccc2)CC1 ?
HIV RNase H inh: 57*

What do the screens show for `CCC1(CC)C(=O)C(C)(C)C(=O)OC1c1cccs1` (stereo not given)?
HIV RNase H inh: -19

Results for CCOc1ccccc1NC(=O)NC1CC2CCCC(C1)N2Cc1nnnn1CCc1ccccc1 (stereo not given) ?
HIV RNase H inh: -6

What do the screens show for `CCOC(=O)c1cccc(NC(=O)CSc2nc3ccccc3c(=O)n2CCOC)c1`?
HIV RNase H inh: 5

What do the screens show for `Cc1cc(C(=O)COc2ccc(-c3nnco3)cc2)c(C)n1Cc1ccccc1`?
HIV RNase H inh: -8

How did CCOC(=O)c1nc(N)c(=O)n(-c2ccccc2)n1 do in these assays?
HIV RNase H inh: -4
